Experimental data as given in PubChem BioAssay AID1159580 (chemical genetic matrix, 2015).
Values joined by “and” are separate entries in the source; they are usually repeats but may differ in a detail not shown here. Equal values may be shown once. About 2,000 (36%) of roughly 5,500 compounds were called active. Roughly 18% stayed inconclusive and do not appear here. Cut-off read from the data, not from the text of the source: active = normalized growth mostly below about 0.91 (no sharp cut-off); inconclusive = no clear call, values can overlap the other calls; inactive = mostly above about 0.92. This is one part of the list.

Assay: chemical genetic growth profiling, strain panel (AID 1159580);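 note: tested at 20 µM; growth read once vehicle control cultures reached saturation at 30 °C; 1 = growth at the plate median or of vehicle wells; lower values mean less growth of the strain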
Conditions: S. cerevisiae deletion strains, growth OD

Measured: normalized growth

NS(=O)(=O)c1cc2c(cc1Cl)NC(C1CC3C=CC1C3)NS2(=O)=O (stereo unspecified)
inactive: locus YAL013W, strain DEP1, stronger effect = lower value 1 | locus YAL021C, strain ccr4, stronger effect = lower value 1 | locus YAL026C, strain drs2, stronger effect = lower value 0.99 | locus YAL030W, strain snc1, stronger effect = lower value 0.99 | locus YAL040C, strain CLN3, stronger effect = lower value 0.979 | locus YBL061C, strain skt5, stronger effect = lower value 1 | locus YBR009C, strain hhf1, stronger effect = lower value 0.982 | locus YBR021W, strain FUR4, stronger effect = lower value 1.03 | locus YBR023C, strain chs3, stronger effect = lower value 0.991 | locus YBR171W, strain sec66, stronger effect = lower value 0.981 | locus YBR229C, strain ROT2, stronger effect = lower value 0.96 | locus YBR231C, strain swc5, stronger effect = lower value 0.989 | locus YBR279W, strain paf1, stronger effect = lower value 0.996 | locus YCL011C, strain gbp2, stronger effect = lower value 0.989 | locus YCL016C, strain dcc1, stronger effect = lower value 0.995 | locus YCL029C, strain bik1, stronger effect = lower value 0.941 | locus YCL061C, strain MRC1 (second series), stronger effect = lower value 0.99 | locus YCL061C, strain MRC1, stronger effect = lower value 0.991 | locus YCL069W, strain vba3, stronger effect = lower value 0.997 | locus YCR088W, strain abp1, stronger effect = lower value 0.991 | locus YDL005C, strain med2, stronger effect = lower value 0.983 | locus YDL035C, strain GPR1, stronger effect = lower value 1.01 | locus YDL040C, strain nat1, stronger effect = lower value 0.994 | locus YDL074C, strain BRE1, stronger effect = lower value 1.01 | locus YDL101C, strain DUN1, stronger effect = lower value 0.967 | locus YDL134C, strain PPH21, stronger effect = lower value 0.99 | locus YDL185W, strain tfp1, stronger effect = lower value 0.959 | locus YDL192W, strain arf1, stronger effect = lower value 0.992 | locus YDR001C, strain nth1, stronger effect = lower value 0.985 | locus YDR069C, strain doa4, stronger effect = lower value 1.01 | locus YDR101C, strain arx1, stronger effect = lower value 1 | locus YDR137W, strain rgp1, stronger effect = lower value 1.01 | locus YDR150W, strain NUM1, stronger effect = lower value 0.981 and 1 | locus YDR159W, strain sac3, stronger effect = lower value 0.987 | locus YDR162C, strain NBP2, stronger effect = lower value 0.911 | locus YDR195W, strain ref2 0.963 | locus YDR297W, strain sur2, stronger effect = lower value 0.991 | locus YDR318W, strain mcm21, stronger effect = lower value 1.02 | locus YDR334W, strain swr1, stronger effect = lower value 0.995 | locus YDR335W, strain msn5, stronger effect = lower value 0.991 | locus YDR363W, strain ESC2, stronger effect = lower value 0.956 | locus YDR388W, stronger effect = lower value 1 | locus YDR392W, strain spt3, stronger effect = lower value 0.924 | locus YDR502C, strain sam2, stronger effect = lower value 0.978 | locus YEL003W, strain gim4, stronger effect = lower value 0.997 | locus YEL037C, strain rad23, stronger effect = lower value 0.999 | locus YEL061C, strain CIN8 (second series), stronger effect = lower value 0.984 | locus YEL061C, strain CIN8, stronger effect = lower value 0.989 | locus YER002W, strain NOP16, stronger effect = lower value 0.987 | locus YER015W, strain faa2, stronger effect = lower value 0.994 | locus YER016W, strain bim1, stronger effect = lower value 0.994 | locus YER110C, stronger effect = lower value 0.937 | locus YER111C, strain swi4, stronger effect = lower value 0.98 | locus YER155C, strain BEM2 (second series), stronger effect = lower value 0.974 | locus YER155C, strain BEM2, stronger effect = lower value 0.988 | locus YER167W, strain BCK2, stronger effect = lower value 1.04 | locus YFR010W, strain ubp6, stronger effect = lower value 0.988 | locus YGL078C, strain dbp3, stronger effect = lower value 0.986 | locus YGL086W, strain mad1, stronger effect = lower value 1.03 | locus YGL167C, strain pmr1, stronger effect = lower value 0.987 | locus YGL173C, strain kem1, stronger effect = lower value 0.994 | locus YGL227W, strain vid30, stronger effect = lower value 0.978 | locus YGL240W, strain doc1, stronger effect = lower value 0.977 | locus YGL248W, strain PDE1, stronger effect = lower value 0.979 | locus YGL253W, strain hxk2, stronger effect = lower value 0.995 | locus YGR078C, strain PAC10, stronger effect = lower value 1.01 | locus YGR135W, strain pre9, stronger effect = lower value 0.987 | locus YGR229C, strain SMI1, stronger effect = lower value 0.998 | locus YGR252W, strain gcn5, stronger effect = lower value 1.07 | locus YHR013C, strain ard1, stronger effect = lower value 0.962 | locus YHR027C, strain rpn1, stronger effect = lower value 0.993 | locus YHR030C, strain SLT2, stronger effect = lower value 1 and 1.02 | locus YHR079C, strain IRE1 (second series), stronger effect = lower value 1.01 | locus YHR079C, strain IRE1, stronger effect = lower value 1.02 | locus YHR094C, strain hxt1, stronger effect = lower value 0.998 | locus YHR129C, strain ARP1, stronger effect = lower value 0.994 | locus YHR142W, strain chs7, stronger effect = lower value 1 | locus YHR200W, strain rpn10, stronger effect = lower value 0.997 | locus YIL066C, strain RNR3, stronger effect = lower value 0.989 | locus YIL073C, strain SPO22, stronger effect = lower value 1.08 | locus YIL125W, strain kgd1, stronger effect = lower value 0.992 | locus YIR030C, strain dcg1, stronger effect = lower value 0.984 | locus YJL092W, strain hpr5, stronger effect = lower value 0.99 | locus YJL095W, strain BCK1 (second series), stronger effect = lower value 0.99 | locus YJL095W, strain BCK1, stronger effect = lower value 1.01 and 1.06 | locus YJL115W, strain asf1, stronger effect = lower value 0.997 | locus YJL129C, strain trk1, stronger effect = lower value 0.986 | locus YJL134W, strain LCB3, stronger effect = lower value 0.984 | locus YJL154C, strain vps35, stronger effect = lower value 0.988 | locus YJL164C, strain tpk1, stronger effect = lower value 0.997 | locus YJL166W, strain qcr8, stronger effect = lower value 0.997 | locus YJL168C, strain set2, stronger effect = lower value 0.992 | locus YJL187C, strain SWE1 (second series), stronger effect = lower value 0.975 | locus YJL187C, strain SWE1, stronger effect = lower value 0.989 | locus YJR043C, strain POL32, stronger effect = lower value 1.06 | locus YJR066W, strain TOR1, stronger effect = lower value 0.976
